The structures appear in SMILES notation. Records with an inconclusive call do not appear. The source made the active and inactive calls. How the source made its calls: active means hit-call score of the fitted dose curve at least 0.9, where 1 is the maximum; inconclusive means response in the unintended direction; inactive means score below 0.9.

One assay is described as follows: Tanguay_ZF_120hpf_MORT_legacy: (Legacy) Oregon State University Tanguay Lab 120 Hour Post-fertilization zebrafish Assay for Mortality (AID 2283633).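 On AC50: fitted as increase in binary mortality versus DMSO negative control.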 In outline: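 Dechorionated Tropical 5D wild-type zebrafish embryos, one per well from 6 hpf, static exposure in 0.64% DMSO at 28C until 120 hpf. Mortality scored as binary by brightfield microscopy at 24 and 120 hpf.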
In the case of `O=C1CCC(N2C(=O)c3ccccc3C2=O)C(=O)N1` (stereo not given), the molecule was classed as inactive.
As to `Cc1ccc(S(=O)(=O)O)cc1C`, the result was inactive.
Still for that read-out and setting: then `C1N2CN3CN1CN(C2)C3`, with “inactive”; and `CN(C)c1ccc(N=NS(=O)(=O)O)cc1`, with “inactive”; and `CC(C)CC(C)(O)C#CC(C)(O)CC(C)C` (stereo not given), with “inactive”.
On to `COC(=O)c1ccccc1O`, for which the molecule was called inactive.
Regarding `CCC(C)(C)C(=O)O[C@H]1C[C@@H](C)C=C2C=C[C@H](C)[C@H](CC[C@@H]3C[C@@H](O)CC(=O)O3)[C@H]21`, the AC50 was 1.45 µM (active).
Regarding `Cn1c(=O)c2c(ncn2C)n(C)c1=O`, the molecule was classed as inactive.
On the same count and under the same terms, next, `O=C(OC[C@H]1O[C@@H](OC(=O)c2cc(O)c(O)c(OC(=O)c3cc(O)c(O)c(O)c3)c2)[C@H](OC(=O)c2cc(O)c(O)c(OC(=O)c3cc(O)c(O)c(O)c3)c2)[C@@H](OC(=O)c2cc(O)c(O)c(OC(=O)c3cc(O)c(O)c(O)c3)c2)[C@@H]1OC(=O)c1cc(O)c(O)c(OC(=O)c2cc(O)c(O)c(O)c2)c1)c1cc(O)c(O)c(OC(=O)c2cc(O)c(O)c(O)c2)c1`: “inactive”; `Cc1[nH]cnc1C[C@H]1CCc2c(C)c3ccccc3n2C1=O`: “inactive”.
Take `CCCCCCc1ccc(O)cc1O`: the AC50 is 25.9 µM (active).
For the molecule `CC(=O)OC[C@H]1O[C@@](COC(C)=O)(O[C@H]2O[C@H](COC(C)=O)[C@@H](OC(C)=O)[C@H](OC(C)=O)[C@H]2OC(C)=O)[C@@H](OC(C)=O)[C@@H]1OC(C)=O`, the molecule was called inactive.
Still for that read-out and setting: then `O=P(OC(CCl)CCl)(OC(CCl)CCl)OC(CCl)CCl`, with “inactive”.
For `CC(C)c1cccc(C(C)C)c1N1C(=O)c2ccc(O)cc2C1=O`, the AC50 was 26.9 µM (active).
As for `CC(=O)OCCC(C)C`, the call was inactive.

A short description of the next assay: Tanguay_ZF_120hpf_YSE_legacy: (Legacy) Oregon State University Tanguay Lab 120 Hour Post-fertilization zebrafish Assay for Yolk Sac Edema (AID 2283634).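 On AC50: actives raise the incidence of yolk sac edema above the DMSO baseline.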 A digest of the protocol: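 Dechorionated Tropical 5D wild-type zebrafish embryos were exposed statically, one per well, from 6 to 120 hpf at 28C in 0.64% DMSO. Yolk sac edema was scored present/absent by brightfield at 120 hpf, and dead embryos were excluded.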
Regarding `O=c1n(CC2CO2)c(=O)n(CC2CO2)c(=O)n1CC1CO1` (stereo not given), the result was inactive.
Same read-out and setting: then `O=C1CCC(N2C(=O)c3ccccc3C2=O)C(=O)N1` (stereo not given), with “inactive”.
On the same count and under the same terms, next, `Cc1ccc(S(=O)(=O)O)cc1C`: “inactive”; `C1N2CN3CN1CN(C2)C3`: “inactive”.
Still for that read-out and setting: then `COC(=O)c1c(Cl)c(Cl)c(C(=O)OC)c(Cl)c1Cl`, with “inactive”; and `CN(C)c1ccc(N=NS(=O)(=O)O)cc1`, with “inactive”.
For the molecule `CC(C)CC(C)(O)C#CC(C)(O)CC(C)C` (stereo not given), the molecule was called inactive.
Consider `O=C1OC(=O)C2C3C=CC(C3)C12` (stereo not given), for which the outcome was inactive.
Turning to `COC(=O)c1ccccc1O`, the result was inactive.
The same measure, in the same setting: next, `O=C(CCCCCCCCc1cccnc1)N1CCC(C=C(c2ccccc2)c2ccccc2)CC1`: “inactive”; `C[C@](N)(Cc1ccc(O)c(O)c1)C(=O)O`: “inactive”.
The same measure, in the same setting: next, `Cn1cnc([N+](=O)[O-])c1Sc1ncnc2nc[nH]c12`: “inactive”; `O=C1CCCCCN1`: “inactive”.
`Oc1ccc2c(c1)-c1ccccc1C2`: the AC50 was 37.6 µM (active).
In the case of `CC(C)=CCC/C(C)=C\CO`, the call was inactive.
Take `CCC(C)(C)C(=O)O[C@H]1C[C@@H](C)C=C2C=C[C@H](C)[C@H](CC[C@@H]3C[C@@H](O)CC(=O)O3)[C@H]21`: the half-maximal activity concentration (AC50) was 0.649 µM (active).
Turning to `Nc1cccc(N)c1`, the call was inactive.
The same measure, in the same setting: then `Nc1nc2ncc(CNc3ccc(C(=O)N[C@@H](CCC(=O)O)C(=O)O)cc3)nc2c(=O)[nH]1`, with “inactive”.
The same measure, in the same setting: then `Cn1c(=O)c2c(ncn2C)n(C)c1=O`, with “inactive”; and `O=C(OC[C@H]1O[C@@H](OC(=O)c2cc(O)c(O)c(OC(=O)c3cc(O)c(O)c(O)c3)c2)[C@H](OC(=O)c2cc(O)c(O)c(OC(=O)c3cc(O)c(O)c(O)c3)c2)[C@@H](OC(=O)c2cc(O)c(O)c(OC(=O)c3cc(O)c(O)c(O)c3)c2)[C@@H]1OC(=O)c1cc(O)c(O)c(OC(=O)c2cc(O)c(O)c(O)c2)c1)c1cc(O)c(O)c(OC(=O)c2cc(O)c(O)c(O)c2)c1`, with “inactive”; and `Cc1[nH]cnc1C[C@H]1CCc2c(C)c3ccccc3n2C1=O`, with “inactive”.
For `CCCCCCc1ccc(O)cc1O`, the result was inactive.
Regarding `CC(=O)OC[C@H]1O[C@@](COC(C)=O)(O[C@H]2O[C@H](COC(C)=O)[C@@H](OC(C)=O)[C@H](OC(C)=O)[C@H]2OC(C)=O)[C@@H](OC(C)=O)[C@@H]1OC(C)=O`, the call was inactive.
In the case of `O=P(OC(CCl)CCl)(OC(CCl)CCl)OC(CCl)CCl`, the AC50 is 25.4 µM (active).
`COc1ccc(-n2nc(C(F)F)cc2-c2ccc(S(C)=O)cc2)cc1` (stereo not given): the half-maximal activity concentration (AC50) was 24.8 µM (active).
Turning to `O=C(O)c1cc(N=Nc2ccc(S(=O)(=O)Nc3ccccn3)cc2)ccc1O`, the molecule was called inactive.
Still for that read-out and setting: next, `CC(C)c1cccc(C(C)C)c1N1C(=O)c2ccc(O)cc2C1=O`: “inactive”; `CC(=O)OCCC(C)C`: “inactive”.
Same read-out and setting: next, `O=C(O)c1cccc(N(Cc2cccnc2)c2ccc(OC(F)F)c(OC(F)F)c2)c1`: “inactive”.

The next assay is described as follows: Tanguay_ZF_120hpf_AXIS_legacy: (Legacy) Oregon State University Tanguay Lab 120 Hour Post-fertilization zebrafish Assay for Body Axis Malformation (AID 2283635).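 On AC50: potency for an increased fraction of larvae scored with body axis malformation.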 A digest of the protocol:
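Dechorionated wild-type Tropical 5D zebrafish embryos, one per well, statically exposed from 6 hpf to 120 hpf at 28C in 0.64% DMSO final. Body axis malformation scored present/absent by brightfield microscopy at 120 hpf; dead embryos excluded.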
As for `O=c1n(CC2CO2)c(=O)n(CC2CO2)c(=O)n1CC1CO1` (stereo not given), the call was inactive.
Take `O=C1CCC(N2C(=O)c3ccccc3C2=O)C(=O)N1` (stereo not given): the molecule was classed as inactive.
On the same count and under the same terms, next, `Cc1ccc(S(=O)(=O)O)cc1C`: “inactive”.
`C1N2CN3CN1CN(C2)C3`: the result was inactive.
Same read-out and setting: then `COC(=O)c1c(Cl)c(Cl)c(C(=O)OC)c(Cl)c1Cl`, with “inactive”; and `CN(C)c1ccc(N=NS(=O)(=O)O)cc1`, with “inactive”.
Same read-out and setting: then `CC(C)CC(C)(O)C#CC(C)(O)CC(C)C` (stereo not given), with “inactive”; and `O=C1OC(=O)C2C3C=CC(C3)C12` (stereo not given), with “inactive”.
In the case of `COC(=O)c1ccccc1O`, the result was inactive.
The same measure, in the same setting: next, `O=C(CCCCCCCCc1cccnc1)N1CCC(C=C(c2ccccc2)c2ccccc2)CC1`: “inactive”.
Same read-out and setting: then `C[C@](N)(Cc1ccc(O)c(O)c1)C(=O)O`, with “inactive”.
Consider `Cn1cnc([N+](=O)[O-])c1Sc1ncnc2nc[nH]c12`, for which the call was inactive.
Regarding `Oc1ccc2c(c1)-c1ccccc1C2`, the AC50 was 35.5 µM (active).
For `CCC(C)(C)C(=O)O[C@H]1C[C@@H](C)C=C2C=C[C@H](C)[C@H](CC[C@@H]3C[C@@H](O)CC(=O)O3)[C@H]21`, the half-maximal activity concentration (AC50) was 0.671 µM (active).
Regarding `Nc1cccc(N)c1`, the call was inactive.
On the same count and under the same terms, then `Nc1nc2ncc(CNc3ccc(C(=O)N[C@@H](CCC(=O)O)C(=O)O)cc3)nc2c(=O)[nH]1`, with “inactive”; and `Cn1c(=O)c2c(ncn2C)n(C)c1=O`, with “inactive”.
Take `O=C(OC[C@H]1O[C@@H](OC(=O)c2cc(O)c(O)c(OC(=O)c3cc(O)c(O)c(O)c3)c2)[C@H](OC(=O)c2cc(O)c(O)c(OC(=O)c3cc(O)c(O)c(O)c3)c2)[C@@H](OC(=O)c2cc(O)c(O)c(OC(=O)c3cc(O)c(O)c(O)c3)c2)[C@@H]1OC(=O)c1cc(O)c(O)c(OC(=O)c2cc(O)c(O)c(O)c2)c1)c1cc(O)c(O)c(OC(=O)c2cc(O)c(O)c(O)c2)c1`: the molecule was called inactive.
Still for that read-out and setting: next, `Cc1[nH]cnc1C[C@H]1CCc2c(C)c3ccccc3n2C1=O`: “inactive”; `CC(=O)OC[C@H]1O[C@@](COC(C)=O)(O[C@H]2O[C@H](COC(C)=O)[C@@H](OC(C)=O)[C@H](OC(C)=O)[C@H]2OC(C)=O)[C@@H](OC(C)=O)[C@@H]1OC(C)=O`: “inactive”.
Turning to `O=P(OC(CCl)CCl)(OC(CCl)CCl)OC(CCl)CCl`, the AC50 is 35.3 µM (active).
Still for that read-out and setting: then `COc1ccc(-n2nc(C(F)F)cc2-c2ccc(S(C)=O)cc2)cc1` (stereo not given), with 47 µM (active).
In the case of `O=C(O)c1cc(N=Nc2ccc(S(=O)(=O)Nc3ccccn3)cc2)ccc1O`, the call was inactive.
On the same count and under the same terms, then `CC(C)c1cccc(C(C)C)c1N1C(=O)c2ccc(O)cc2C1=O`, with “inactive”; and `CC(=O)OCCC(C)C`, with “inactive”.
Still for that read-out and setting: then `O=C(O)c1cccc(N(Cc2cccnc2)c2ccc(OC(F)F)c(OC(F)F)c2)c1`, with “inactive”.

These data come from PubChem BioAssay (EPA / NIEHS).
